Experimental data published in PubChem BioAssay AID1220 (Sanford-Burnham Center for Chemical Genomics, 2008).
In all, about 190,000 compounds went through this assay and about 1,300 (0.68%) were called active. This is one part of a sample in which actives are shown more often than they occur. Unmarked numbers belong to inactive results. Cut-off read from the data, not from the text of the source: active = inhibition above about 50%; inactive = the rest.

The molecules below were run against Mannose-6-phosphate isomerase (Homo sapiens) (UniProt P34949) (assay: MPI inhibition at elevated mannose 6-phosphate – biochemical, fluorescence intensity, high mannose 6-phosphate, primary screen (AID 1220)). Details: recombinant PMI enzyme, coupled fluorescence intensity; at 20 µM; stronger effect = higher value.
Chain of Mannose-6-phosphate isomerase (Homo sapiens) (P34949 whole entry, looked up): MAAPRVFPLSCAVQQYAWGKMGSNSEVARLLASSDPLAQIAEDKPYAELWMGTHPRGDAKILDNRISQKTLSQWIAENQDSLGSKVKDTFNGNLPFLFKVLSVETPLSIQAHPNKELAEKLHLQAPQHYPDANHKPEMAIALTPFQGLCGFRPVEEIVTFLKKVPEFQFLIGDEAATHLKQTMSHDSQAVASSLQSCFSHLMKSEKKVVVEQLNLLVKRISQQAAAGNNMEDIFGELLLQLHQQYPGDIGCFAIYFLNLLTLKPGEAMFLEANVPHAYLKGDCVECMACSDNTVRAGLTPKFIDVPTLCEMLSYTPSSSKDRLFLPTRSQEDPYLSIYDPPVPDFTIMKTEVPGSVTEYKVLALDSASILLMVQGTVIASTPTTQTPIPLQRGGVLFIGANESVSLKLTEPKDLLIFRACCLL
Work on `CCC(NC(=O)C1CCC1)c1ccc(C)cc1` (centres undefined) yielded an inhibition of 3.8%.
Work on `CCCCCCCCCCCCCCCC[n+]1cccc2ccccc21` yielded an inhibition of -9.4%.
`Cn1c(=O)[nH]c(=O)c2[nH]c(N(Cc3ccccc3)Cc3ccccc3)nc21` showed an inhibition of 10.1%.
`COC(=O)c1cc(S(=O)(=O)n2nc(C)c(Br)c2C)c(Cl)cc1Cl` was tested, and the inhibition was -5%.
For `C=CCNC(=S)N1CCN(c2ncc3c(=O)c(C(=O)O)cn(CC)c3n2)CC1`, the inhibition was 14.8%.
`COC(=O)c1ccc(NC(=S)NC(=O)c2c(Cl)cnn2C)cc1` was tested, and the inhibition was -3.2%.
In the case of `COC(=O)c1ccc(NC(=O)COc2ccc(C3C(C#N)=C(N)Oc4c3ccc3ccccc43)cc2OC)cc1` (centres undefined), the inhibition is reported as 15.5%.
Molecule `NC(=O)C1CCN(C(=O)c2cc3n(n2)C(C(F)(F)F)CC(c2ccco2)N3)CC1` (centres undefined) has an inhibition of 0.3%.
With `O=c1c2ccccc2nc2ccc(N3CCOCC3)nn12` the inhibition was 0.2%.
With `CCOC(=O)c1c2c3c(cccc3[nH]c1=O)C(=O)c1ccccc1-2` the inhibition was -30.6%.
In the case of `CCc1ccc(C2C(C#N)=C(N)OC3=C2C(=O)CCC3)s1` (centres undefined), the inhibition is reported as 6.1%.
With `Cc1nnc(SCC(=O)N2CCN(S(=O)(=O)c3ccccc3)CC2)n1Cc1ccccc1` the inhibition was 57.8% (active).
Molecule `O/N=C1/CCSc2ccccc21` has an inhibition of 9.7%.
With `Cn1c(=O)[nH]c(=O)c2c1nc(N1CCOCC1)n2CC(O)COc1ccc2ccccc2c1` (centres undefined) the inhibition was 6.5%.
With `CC1=CC(C)(C)Nc2ccc(OS(=O)(=O)c3ccc(C)cc3)cc21` the inhibition was 51.5% (active).
`CC1(C)NC(=O)N(CC(O)COc2ccc(N3C(=O)c4ccccc4C3=O)cc2)C1=O` (centres undefined) was tested, and the inhibition was 53% (active).
In the case of `O=[N+]([O-])c1ccc(N2CCCCC2)cc1N1CCOCC1`, the inhibition is reported as 4.6%.
`O=C(C1=C[C@H](c2csc3ccccc23)C[C@H](OCCCCO)O1)N1CCN(Cc2ccccc2)CC1` showed an inhibition of 22.9%.
Work on `CC1CCCN(Cc2nc3c(c(=O)n(C)c(=O)n3C)n2CCc2ccccc2)C1` (centres undefined) yielded an inhibition of 5.2%.
For `CCN(CC)c1ccc(O)c(C=Nc2ccc(C)c(C)c2)c1`, the inhibition was 57% (active).
Molecule `COc1cc2ccnc(Cc3cccc(OC)c3OC)c2cc1OC` has an inhibition of 44.9%.
`Cc1ccc(C)c(N2CCN(C(=S)Nc3ccc4nc(N5CCN(C)CC5)cc(C)c4c3)CC2)c1` gave an inhibition of 24.4%.
`Cc1c(Cc2ccccc2)c(=O)oc2cc(O)cc(O)c12` was tested, and the inhibition was 58.5% (active).
Work on `O=[N+]([O-])c1cccc(C2Nc3cccc4cccc(c34)N2)c1` yielded an inhibition of -12.5%.
`CCOC(=O)Nc1sc2c(c1C(N)=O)CCC(C)C2` (centres undefined) showed an inhibition of -7.3%.
For `COC(=O)C1CCN(Cc2ccc(OCCCN3CCN(c4ccc([N+](=O)[O-])cc4)CC3)cc2)CC1`, the inhibition was 14%.
For `O=C(Nc1ccccc1)C1=C[C@@H](c2ccc(Br)cc2)C[C@@H](OCCCCO)O1`, the inhibition was 12.2%.
With `CCOC(=O)c1c(C)[nH]c2c1-c1ccccc1C(=O)C2=O` the inhibition was 62.9% (active).
Work on `N#CC1=C2SCN(c3ccccc3)CN2C(=O)CC1c1cccs1` (centres undefined) yielded an inhibition of -2%.
Work on `CCOC(=O)c1c(-c2ccccc2)csc1NC(=S)N(CC)CC` yielded an inhibition of 14.7%.
With `Cc1ccc(NS(=O)(=O)Cc2ccccc2)nc1` the inhibition was 16.5%.
With `C/C(=N/Nc1nc(-c2ccccc2)cc(-c2ccccc2)n1)c1ccc(N)cc1` the inhibition was 3.6%.
For `Cn1c(SCC(=O)N/N=C/C=C/c2ccco2)nc2ccccc21`, the inhibition was 45.7%.
With `Cc1ccccc1NC(=O)c1oc(=O)c2ccccc2c1-c1ccccc1` the inhibition was -3.9%.
In the case of `COc1cc(CNc2ccc(N3CCCC3)cc2)ccc1OCc1ccccc1`, the inhibition is reported as 71.5% (active).
For `O=S(=O)(Nc1nc2ccccc2nc1Cl)c1ccc2ccccc2c1`, the inhibition was 60.1% (active).
With `COCCn1c(N)c(C(=O)OCc2ccccc2)c2nc3ccccc3nc21` the inhibition was 49.4%.
With `CN(C)c1ccc(C=Nc2ccc(N(C)C)cc2)cc1` the inhibition was 59.2% (active).
With `Nc1c(C(=O)NCc2ccco2)c2nc3ccccc3nc2n1CCc1ccccc1` the inhibition was 34.8%.
For `COc1cccc(-c2nn3c(-c4cc(C)[nH]n4)nnc3s2)c1`, the inhibition was -5.7%.
`O=C(OCC(=O)N1CCCC1)c1ccccc1OCc1ccccc1` gave an inhibition of 4.1%.
For `CN(C)CCCN1C(=O)c2cccc3c([N+](=O)[O-])ccc(c23)C1=O`, the inhibition was 29.6%.
Molecule `O=C1OCC(CO)(CO)N=C1NNc1cc(Cl)ccc1Cl` has an inhibition of -81.3%.
For `O=C(NC1CCCC1)C(c1cc2c(cc1[N+](=O)[O-])OCO2)N1CCCC1` (centres undefined), the inhibition was 23.9%.
`Cc1ccc(OCC(O)CN2CCN(CC(O)COC(C)C)CC2)c(C(C)(C)C)c1` (centres undefined) was tested, and the inhibition was -2.3%.
For `CCOC(=O)Cn1c(=O)oc2cc(S(=O)(=O)Nc3c(C)cc(C)cc3C)ccc21`, the inhibition was 5.9%.
In the case of `Cc1ccc2c(c1)-c1ccccc1S(=O)(=O)N2`, the inhibition is reported as -0.5%.
For `O=C(N1CCOCC1)N(CCN1CCOCC1)Cc1cccc2ccccc12`, the inhibition was 6.2%.
`Oc1ccc2ccccc2c1CN1CCN(c2ccccc2F)CC1` showed an inhibition of 29.8%.
For `CCOC(=O)c1c(C)[nH]c(C)c1-c1ccccc1OC`, the inhibition was 1.6%.
`O=C(O)CNc1nc(Cl)ccc1[N+](=O)[O-]` was tested, and the inhibition was 13.4%.
In the case of `C=CCSc1nnc(NC(=O)CSc2nc3ccccc3[nH]2)s1`, the inhibition is reported as 4.3%.
`Cc1cc(NC(=O)c2ccc(Cl)cc2)n(CCOC(=O)c2ccc(Cl)cc2)n1` was tested, and the inhibition was 10.6%.
Work on `CC(C)CC[n+]1ccn(C2=C([O-])c3ccccc3C(=O)/C2=N\S(=O)(=O)c2ccccc2)c1` yielded an inhibition of 47%.
With `CCCCN=C1C([N+](=O)[O-])=CC=C2C1=NC1(CCCCC1)N2O` the inhibition was 53% (active).
In the case of `O=C(CCNc1cccc(F)c1)c1cccc([N+](=O)[O-])c1`, the inhibition is reported as 40.6%.
In the case of `CCOc1cc(-c2cc(N)n[nH]2)cc(OCC)c1OCC`, the inhibition is reported as 61.2% (active).
`CS(=O)(=O)N1CCN(c2ccccc2NC(=O)CSc2nnc(-c3ccco3)o2)CC1` was tested, and the inhibition was 0.5%.
In the case of `O=[N+]([O-])c1cc([N+](=O)[O-])c2c(=Nc3ccccc3)n(-c3ccccc3)n(O)c2c1`, the inhibition is reported as 52.9% (active).
`O=C(CN1C2CCCC1CC(NC(=O)c1ccccc1)C2)Nc1nccs1` (centres undefined) was tested, and the inhibition was -12.4%.
`CC(Nc1ccccc1)C(=O)Nc1ccc(F)cc1` (centres undefined) was tested, and the inhibition was -11.4%.
Work on `CC1=C/C(=N\OC(=O)/C=C/c2ccccc2)C(C)=CC1=O` yielded an inhibition of 8.4%.
For `CC(=O)Nc1ccc(N(C(=O)CNC(=O)c2ccco2)C(C(=O)NCC2CCCO2)c2ccccc2)cc1` (centres undefined), the inhibition was -1.6%.
`CCCCNc1nc(CC)c2c(c1C#N)CCCC2` showed an inhibition of -5.9%.
`O=C(CCOc1ccccc1)Nc1cccc([N+](=O)[O-])c1` showed an inhibition of -0.7%.
For `Cc1cc(C)cc(N2C(=O)CN(Cc3sccc3C)C2=S)c1`, the inhibition was 0.5%.
With `CCOc1ccc(N/C(C)=C\C(=O)c2ccc3c(c2)OCCO3)cc1` the inhibition was 61.4% (active).
Molecule `COC(=O)c1cccc(NC(=S)N2CCCCC2)c1` has an inhibition of -3.2%.
Work on `COc1ccc(OC)c2c1C(=O)c1ccccc1C2=O` yielded an inhibition of -55.2%.
Molecule `CC(NC(=O)Cc1ccccc1)c1nc2ccccc2[nH]1` (centres undefined) has an inhibition of -7.3%.
In the case of `CC(=O)Nc1ccc2c(c1)C(=O)c1ccccc1C2=O`, the inhibition is reported as -69.9%.
For `Oc1ccc(N=Cc2ccc(-c3cccs3)s2)cc1`, the inhibition was 55.3% (active).
`Cc1cc(N)n(-c2ccc(C(=O)O)cc2)n1` gave an inhibition of 2.1%.
`CCc1[nH]c(=O)[nH]c1C(C)S(=O)(=O)c1ccc(C)cc1` (centres undefined) was tested, and the inhibition was 70.3% (active).
Work on `O=C(Nc1c(F)cc(F)cc1Br)c1cc2nc(C(F)F)cc(C(F)F)n2n1` yielded an inhibition of 18.1%.
For `Cc1cccc(/N=C/c2c(O)ccc3oc4c(c23)CCCC4)n1`, the inhibition was 13.6%.
For `O=C(O)c1cccc(NS(=O)(=O)c2ccc(-c3ccc(S(=O)(=O)Nc4cccc(C(=O)O)c4)cc3)cc2)c1`, the inhibition was 53.1% (active).
With `CC(c1ccccc1)n1cc(C(=O)NCCN2CCOCC2)nn1` (centres undefined) the inhibition was -7.2%.
`CC1Cc2ccccc2N1C(=O)CSc1nnc(-c2ccccc2)c(-c2ccccc2)n1` (centres undefined) was tested, and the inhibition was 37.9%.
For `CC[n+]1c(/C=C/N(C)c2ccccc2)oc2ccccc21`, the inhibition was 36.4%.
In the case of `CCCNS(=O)(=O)c1ccc(CCC(=O)Nc2ccc3c(c2)OCO3)cc1`, the inhibition is reported as 10.1%.
`COc1ccccc1NC(=O)Nc1ccc2[nH]c(=O)[nH]c2c1` showed an inhibition of 6.1%.
Molecule `O=[N+]([O-])c1ccc2nc(NCCCO)nc(-c3ccccc3)c2c1` has an inhibition of -39.7%.
In the case of `Cc1cc2n(n1)SC(Nc1cccc3ccccc13)N2` (centres undefined), the inhibition is reported as 54.1% (active).
`COc1oc(-c2ccccc2C)nc1C(F)(F)F` gave an inhibition of 1.8%.
`CC(C)CC1NC(=O)N(CC(=O)N2CCCc3ccccc32)C1=O` (centres undefined) was tested, and the inhibition was -5.9%.
For `CCc1ccc(C=NC23CN4CN(CN(C4)C2)C3)s1`, the inhibition was 2%.
With `O=C(c1cc2nc(-c3ccc(Cl)cc3)cc(C(F)(F)F)n2n1)N1CCOCC1` the inhibition was 9.1%.
In the case of `O=C(Cc1ccccc1)N/N=C/c1ccc(-c2ccc([N+](=O)[O-])cc2)o1`, the inhibition is reported as 14.3%.
`Cc1ccc(NS(=O)(=O)c2ccc3[nH]c(=O)c(=O)[nH]c3c2)cc1Cl` gave an inhibition of 14.3%.
In the case of `O=C(COC(=O)c1ccncc1)Nc1cccc(Cl)c1`, the inhibition is reported as 23.4%.
In the case of `Cc1nnc(N/N=C/c2ccccc2O)n1N`, the inhibition is reported as 52.5% (active).
Work on `COC(=O)c1ccccc1NC(=O)N[C@@H](C)C(=O)OC` yielded an inhibition of -13.4%.
`CC(C)CCN1CCN(C2CCN(c3ccc4c(c3)OCO4)CC2)CC1CCO` (centres undefined) was tested, and the inhibition was 52.3% (active).
Molecule `O=C(Nc1ccc2c(c1)CCC2)c1ccccc1F` has an inhibition of -3.5%.
For `CC1(N2CCOCC2)C(=O)c2ccccc2C1=O`, the inhibition was -17.3%.
For `CCOC(=O)C1CCN(C(=O)c2c(C)oc3c2C(=O)c2ccccc2C3=O)CC1`, the inhibition was 55.2% (active).
Molecule `CC(C)[C@H](NC(=O)c1ccccc1)C(=O)OCc1nnc(-c2ccccc2)o1` has an inhibition of 3.9%.
Work on `CCC(=O)Nc1cccc(NC(=O)COc2ccc(OC)cc2)c1` yielded an inhibition of 6.7%.
